Reference: PubChem BioAssay (EPA / NIEHS)
Results filed as inconclusive are left out. The source made the active and inactive calls. Rule for the calls, unless noted: active = hit-call score of the fitted dose curve at least 0.9, where 1 is the maximum; inactive = score below 0.9.

Key:
[1] = read-out: succinate dehydrogenase complex iron sulfur subunit B (SDHB), SDHB (gene 6390); test: LTEA_HepaRG_SDHB: Life Technologies and Expression Analysis (LTEA) Assay for succinate dehydrogenase complex iron sulfur subunit B (SDHB) using HepaRG (AID 2283528); conditions: mRNA level, 48 h; actives raise or lower the signal
Method in brief: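 SDHB transcript level read by TaqMan qRT-PCR, housekeeping-normalised (ACTB, GAPDH, POLR2A), after 48 h chemical treatment of plated HepaRG cells; eight concentrations top 100 uM, half-log steps, 0.5% DMSO, duplicates; fitted both directions against DMSO.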

[2] = read-out: Signal transducer and activator of transcription 3 (Homo sapiens) (UniProt P40763); test: LTEA_HepaRG_STAT3: Life Technologies and Expression Analysis (LTEA) Assay for Signal transducer and activator of transcription (STAT3) using HepaRG (AID 2283529); conditions: mRNA level, 48 h; actives raise or lower the signal
Method in brief: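 Differentiated HepaRG cells, serum-free induction medium, dosed 48 h in duplicate, 8 half-log concentrations from 100 uM in 0.5% DMSO. STAT3 mRNA by qRT-PCR, normalised to ACTB, GAPDH, POLR2A; bidirectional fit versus DMSO.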

[3] = read-out: solute carrier (SLCO1B1), SLCO1B1 (gene 10599); test: LTEA_HepaRG_SLCO1B1: Life Technologies and Expression Analysis (LTEA) Assay for solute carrier (SLCO1B1) using HepaRG (AID 2283530); conditions: mRNA level, 48 h; actives raise or lower the signal
Method in brief: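 SLCO1B1 transcript levels were quantified by TaqMan qRT-PCR using three housekeeping genes for normalization. This followed 48 h chemical exposure (100 uM top, half-log, 8 points, 0.5% DMSO) of HepaRG liver cells, with gain or loss fitted relative to DMSO.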

[4] = read-out: sulfotransferase 2A1 (SULT2A1), SULT2A1 (gene 6822); test: LTEA_HepaRG_SULT2A1: Life Technologies and Expression Analysis (LTEA) Assay for sulfotransferase 2A1 (SULT2A1) using HepaRG (AID 2283531); conditions: mRNA level, 48 h; actives raise or lower the signal
Method in brief: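 Expression change of SULT2A1, by qRT-PCR with three housekeeping-gene normalization, was scored bidirectionally versus DMSO. Cells: differentiated HepaRG, dosed in duplicate for 48 h across 8 points, highest 100 µM, half-log dilution, 0.5% DMSO.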

[5] = read-out: Transforming Growth Factor (TGFA), TGFA (gene 7039); test: LTEA_HepaRG_TGFA: Life Technologies and Expression Analysis (LTEA) Assay for Transforming Growth Factor (TGFA) using HepaRG (AID 2283532); conditions: mRNA level, 48 h; actives raise or lower the signal
Method in brief: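 Differentiated HepaRG cells exposed 48 hours in serum-free induction medium, 0.5% DMSO vehicle, 8-point half-log series from 100 uM, in duplicate. TGFA mRNA by TaqMan qRT-PCR, normalised to ACTB, GAPDH, POLR2A; bidirectional fit versus DMSO.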

[6] = read-out: Transforming Growth Factor (TGFB1), TGFB1 (gene 7040); test: LTEA_HepaRG_TGFB1: Life Technologies and Expression Analysis (LTEA) Assay for Transforming Growth Factor (TGFB1) Transporter using HepaRG (AID 2283533); conditions: mRNA level, 48 h; actives raise or lower the signal
Method in brief: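 TGFB1 transcript measured by qRT-PCR with normalisation to three housekeeping genes (ACTB, GAPDH, POLR2A); human HepaRG line treated in duplicate for 48 hr with an 8-point series topping at 100 uM, 0.5% DMSO vehicle, bidirectionally fitted.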

TIMP1, TIMP1 (gene 7076) = test: LTEA_HepaRG_TIMP1: Life Technologies and Expression Analysis (LTEA) Assay for TIMP1 using HepaRG (AID 2283534); conditions: mRNA level, 48 h; actives raise or lower the signal
Method in brief: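 Bidirectional change in TIMP1 transcript versus 0.5% DMSO, measured by TaqMan qRT-PCR with three housekeeping genes for normalization. HepaRG human liver cells dosed 48 h in duplicate, top concentration 100 uM with half-log dilutions.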

[7] = read-out: Tumor necrosis factor receptor 1 (TNFRSF1A), TNFRSF1A (gene 7132); test: LTEA_HepaRG_TNFRSF1A: Life Technologies and Expression Analysis (LTEA) Assay for Tumor necrosis factor receptor 1 (TNFRSF1A) using HepaRG (AID 2283535); conditions: mRNA level, 48 h; actives raise or lower the signal
Method in brief: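 mRNA measured by qRT-PCR (TaqMan, Fluidigm arrays) against ACTB/GAPDH/POLR2A housekeepers after 48 h chemical exposure of HepaRG cells. Top concentration 100 uM, half-log 8-point series, duplicates; vehicle 0.5% DMSO, both fit directions.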

[8] = read-out: Thyroid Hormone Responsive (THRSP), THRSP (gene 7069); test: LTEA_HepaRG_THRSP: Life Technologies and Expression Analysis (LTEA) Assay for Thyroid Hormone Responsive (THRSP) using HepaRG (AID 2283536); conditions: mRNA level, 48 h; actives raise or lower the signal
Method in brief: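 Differentiated HepaRG cells treated 48 h in serum-free induction medium with 8 half-log concentrations up to 100 uM (0.5% DMSO), duplicates. THRSP mRNA by TaqMan qRT-PCR normalised to ACTB, GAPDH, POLR2A; bidirectional fit versus DMSO.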

[9] = read-out: Cellular tumor antigen p53 (Homo sapiens) (UniProt P04637); test: LTEA_HepaRG_TP53: Life Technologies and Expression Analysis (LTEA) Assay for Tumor Protein P53 (TP53) using HepaRG (AID 2283537); conditions: mRNA level, 48 h; actives raise or lower the signal
Method in brief: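 TP53 transcript measured by qRT-PCR, normalized to three housekeeping genes, after 48 h treatment of human HepaRG cultures with chemicals from 100 uM downward in half-log steps (0.5% DMSO vehicle, serum-free induction medium). Up- or down-regulation fitted against DMSO.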

[10] = read-out: UDP glucuronosyltransferase (UGT1A1), UGT1A1 (gene 54658); test: LTEA_HepaRG_UGT1A1: Life Technologies and Expression Analysis (LTEA) Assay for UDP glucuronosyltransferase (UGT1A1) using HepaRG (AID 2283538); conditions: mRNA level, 48 h; actives raise or lower the signal
Method in brief: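 HepaRG cells, 0.5% DMSO vehicle, 48 h exposure in serum-free induction medium to 8-point half-log series topping at 100 uM, in duplicate. UGT1A1 mRNA by Fluidigm qRT-PCR, normalized to ACTB/GAPDH/POLR2A; bidirectional fit versus DMSO.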

[11] = read-out: UDP glucuronosyltransferase (UGT1A6), UGT1A6 (gene 54578); test: LTEA_HepaRG_UGT1A6: Life Technologies and Expression Analysis (LTEA) Assay for UDP glucuronosyltransferase (UGT1A6) using HepaRG (AID 2283539); conditions: mRNA level, 48 h; actives raise or lower the signal
Method in brief: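 Expression was quantified by TaqMan qRT-PCR on Fluidigm arrays with ACTB/GAPDH/POLR2A normalization and bidirectional fitting against 0.5% DMSO. HepaRG cells (~100,000/well) were treated in duplicate for 48 h at eight half-log concentrations up to 100 uM in serum-free induction medium.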

[12] = read-out: X-box binding protein 1 (XBP1), XBP1 (gene 7494); test: LTEA_HepaRG_XBP1: Life Technologies and Expression Analysis (LTEA) Assay for X-box binding protein 1 (XBP1) using HepaRG (AID 2283540); conditions: mRNA level, 48 h; actives raise or lower the signal
Method in brief: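 XBP1 transcript by qRT-PCR (housekeeping-normalized: ACTB, GAPDH, POLR2A) after 48 h chemical treatment of HepaRG cells, 8-point half-log series topping at 100 uM, vehicle 0.5% DMSO. Gain and loss of signal fitted relative to DMSO.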

[13] = LTEA_HepaRG_LDH_cytotoxicity: Cytotoxicity Assessment in the Life Technologies and Expression Analysis (LTEA) Assay (AID 2283563; active = hit-call score of the fitted dose curve at least 0.9, where 1 is the maximum;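 for AC50: LDH activity released into spent culture medium as a marker of cell death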)
Method in brief: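 LDH release into culture medium read after 48 h chemical treatment of HepaRG cells. Duplicate wells, eight-point half-log series topping at 100 uM, 0.5% DMSO vehicle and baseline.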

[14] = ATG_XTT_Cytotoxicity: Cytotoxicity Assessment in the Attagene TRANS-FACTORIAL HepG2 Assay (AID 2283584; active = hit-call score of the fitted dose curve at least 0.9, where 1 is the maximum)
Method in brief: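 Viability endpoint from XTT after 24 h chemical exposure of reporter-transfected human HepG2 liver cells; signal loss fitted relative to DMSO negative control.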

[15] = TOX21_p53_BLA_p2_viability: Viability Assessment in the Tox21 HCT-116 p53 Agonism Beta-lactamase Assay, Phase 2 (AID 2283591; active = hit-call score of the fitted dose curve at least 0.9, where 1 is the maximum;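 note: compound exposure lasted 16 h at 37 °C; actives lower the ATP signal meaning cytotoxicity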)
Method in brief: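 HCT116 p53-bla cells, 4000/well, dosed after 5 h plating (217-fold dilution of DMSO stocks) and incubated 16 h at 37C. Viability taken as cellular ATP by CellTiter-Glo luminescence after 30 min RT; signal loss marks cytotoxicity.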

[16] = biological target: Cellular tumor antigen p53 (Homo sapiens) (UniProt P04637); test: TOX21_p53_BLA_p2_ratio: Tox21 HCT-116 p53 Agonism Beta-lactamase Assay, Ratio, Phase 2 (AID 2283592; active = hit-call score of the fitted dose curve at least 0.9, where 1 is the maximum)
Method in brief: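 Gain-of-signal p53 agonism was scored from the beta-lactamase FRET ratio (460/530 nm, 405 nm excitation) in HCT116 cells treated 16 h at 37C, 5% CO2, with DMSO serving as negative control and baseline.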

[17] = biological target: Cellular tumor antigen p53 (Homo sapiens) (UniProt P04637); test: TOX21_p53_BLA_p3_ratio: Tox21 HCT-116 p53 Agonism Beta-lactamase Assay, Ratio, Phase 3 (AID 2283596; active = hit-call score of the fitted dose curve at least 0.9, where 1 is the maximum)
Method in brief: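 HCT116 p53-bla cells (4000/well) given compound in DMSO (217-fold dilution) after 5 h, incubated 16 h at 37C. CCF4-AM substrate 2 h at room temperature; 460/530 nm emission ratio, gain fitted against DMSO.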

[18] = TOX21_p53_BLA_p4_viability: Viability Assessment in the Tox21 HCT-116 p53 Agonism Beta-lactamase Assay, Phase 4 (AID 2283597; active = hit-call score of the fitted dose curve at least 0.9, where 1 is the maximum;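 note: hits lower the luminescence signal meaning cytotoxicity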)
Method in brief: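 Following a 16 h exposure at 37C, the treated HCT116 wells were first read for the FRET ratio. They were then lysed with CellTiter-Glo, and ATP luminescence was recorded after 30 min at room temperature.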

Sequence of Cellular tumor antigen p53 (Homo sapiens) (P04637 whole entry, looked up): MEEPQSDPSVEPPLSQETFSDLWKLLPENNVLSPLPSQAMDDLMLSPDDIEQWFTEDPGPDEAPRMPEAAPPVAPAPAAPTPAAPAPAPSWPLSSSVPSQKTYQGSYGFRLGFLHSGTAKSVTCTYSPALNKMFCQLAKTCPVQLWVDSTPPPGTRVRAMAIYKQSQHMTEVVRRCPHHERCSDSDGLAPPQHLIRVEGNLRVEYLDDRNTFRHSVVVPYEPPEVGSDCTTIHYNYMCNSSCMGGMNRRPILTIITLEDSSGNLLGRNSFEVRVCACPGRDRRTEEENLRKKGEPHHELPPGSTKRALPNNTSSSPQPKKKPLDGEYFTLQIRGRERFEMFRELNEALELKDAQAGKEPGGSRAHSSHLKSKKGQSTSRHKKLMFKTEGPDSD
Sequence of Signal transducer and activator of transcription 3 (Homo sapiens) (P40763 whole entry, looked up): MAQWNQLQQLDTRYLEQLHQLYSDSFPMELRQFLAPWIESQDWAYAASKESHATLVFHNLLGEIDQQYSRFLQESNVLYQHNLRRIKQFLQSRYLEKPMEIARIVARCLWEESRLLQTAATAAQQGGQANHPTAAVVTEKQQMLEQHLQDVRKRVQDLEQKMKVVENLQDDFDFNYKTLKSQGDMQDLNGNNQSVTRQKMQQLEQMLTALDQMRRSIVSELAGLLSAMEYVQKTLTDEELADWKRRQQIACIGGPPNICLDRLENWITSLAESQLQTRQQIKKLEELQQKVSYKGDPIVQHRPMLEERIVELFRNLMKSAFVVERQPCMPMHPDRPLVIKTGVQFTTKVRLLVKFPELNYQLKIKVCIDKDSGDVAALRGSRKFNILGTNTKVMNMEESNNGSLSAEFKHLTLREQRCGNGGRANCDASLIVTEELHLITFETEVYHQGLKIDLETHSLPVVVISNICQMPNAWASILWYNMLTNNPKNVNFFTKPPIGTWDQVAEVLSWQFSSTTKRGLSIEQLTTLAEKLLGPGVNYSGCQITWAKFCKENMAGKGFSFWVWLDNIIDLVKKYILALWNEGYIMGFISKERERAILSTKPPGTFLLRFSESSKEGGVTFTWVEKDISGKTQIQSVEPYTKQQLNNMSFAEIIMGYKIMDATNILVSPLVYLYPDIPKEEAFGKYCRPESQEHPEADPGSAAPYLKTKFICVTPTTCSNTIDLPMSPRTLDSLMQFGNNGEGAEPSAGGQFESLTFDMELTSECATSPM

What does the source list for CC(=O)OC/C=C(\C)CCC=C(C)C?
outcome [1]: inactive; outcome [2]: inactive; outcome [3]: inactive; outcome [4]: inactive; outcome [5]: inactive; outcome [6]: inactive; outcome (TIMP1, TIMP1 (gene 7076)): inactive; outcome [7]: inactive; outcome [8]: inactive; outcome [9]: inactive; outcome [10]: inactive; outcome [11]: inactive; outcome [12]: inactive; outcome [13]: inactive; outcome [14]: inactive; outcome [15]: inactive; outcome [16]: inactive; outcome [17]: inactive; outcome [18]: inactive

With CC=Cc1ccc(O)c(OC)c1 as the compound, how does the outcome [1] read?
Its outcome is “inactive”.

What about the outcome [2] of the same compound?
Its outcome is “inactive”.

What about the outcome [3] of the same compound?
Its outcome is “inactive”.

And the outcome [4]?
The outcome was “inactive”.

What about the outcome [5] of the same compound?
Its outcome is “inactive”.

And the outcome [6]?
The outcome was “inactive”.

And the outcome (TIMP1, TIMP1 (gene 7076))?
Its outcome is “inactive”.

What about the outcome [7] of the same compound?
Its outcome is “inactive”.

And the outcome [8]?
The outcome was “inactive”.

What about the outcome [9] of the same compound?
Its outcome is “inactive”.

What about the outcome [10] of the same compound?
The outcome was “inactive”.

And the outcome [11]?
Its outcome is “inactive”.

And the outcome [12]?
Its outcome is “inactive”.

What about the outcome [13] of the same compound?
Its outcome is “inactive”.

What about the outcome [14] of the same compound?
Its outcome is “inactive”.

What about the outcome [15] of the same compound?
The outcome was “inactive”.

And the outcome [16]?
The outcome was “inactive”.

What about the outcome [17] of the same compound?
The outcome was “inactive”.

What about the outcome [18] of the same compound?
Its outcome is “inactive”.

What does the source list for COc1ccc(S(=O)(=O)N2C(=O)[C@@](c3ccccc3OC)(N3C[C@H](O)C[C@H]3C(=O)N(C)C)c3cc(Cl)ccc32)c(OC)c1?
AC50 [1]: 12.9 µM (active); AC50 [2]: 50 µM (active); AC50 [3]: 25.9 µM (active); AC50 [4]: 50.7 µM (active); AC50 [5]: 78.7 µM (active); outcome (TIMP1, TIMP1 (gene 7076)): inactive; outcome [7]: inactive; AC50 [8]: 19.5 µM (active); AC50 [9]: 22.7 µM (active); AC50 [10]: 34.8 µM (active); outcome [12]: inactive; AC50 [13]: 79.5 µM (active); AC50 [15]: 86.3 µM (active); outcome [17]: inactive; AC50 [18]: 67.7 µM (active)

With CC(=O)C(C)=CC1C(C)=CCCC1(C)C (centres undefined) as the compound, how does the outcome [1] read?
Its outcome is “inactive”.

What about the outcome [2] of the same compound?
Its outcome is “inactive”.

And the outcome [3]?
Its outcome is “inactive”.

What about the outcome [4] of the same compound?
Its outcome is “inactive”.

What about the outcome [5] of the same compound?
Its outcome is “inactive”.

And the outcome (TIMP1, TIMP1 (gene 7076))?
The outcome was “inactive”.

And the outcome [7]?
Its outcome is “inactive”.

And the outcome [8]?
Its outcome is “inactive”.

What about the outcome [10] of the same compound?
The outcome was “inactive”.

And the outcome [12]?
The outcome was “inactive”.

And the outcome [13]?
Its outcome is “inactive”.

And the outcome [14]?
Its outcome is “inactive”.

What about the outcome [15] of the same compound?
Its outcome is “inactive”.

What about the outcome [16] of the same compound?
The outcome was “inactive”.

What about the outcome [17] of the same compound?
Its outcome is “inactive”.

What about the outcome [18] of the same compound?
The outcome was “inactive”.
